From PubChem BioAssay (NCI)
This is part of a sample that, as a whole, favours compounds with a hit. Of some 83,000 tested, about 20% had one in any assay.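 Step 1: grow cells in 96-well plates. Step 2: add test compound at a single concentration. Step 3: incubate 48 h. Step 4: record percent growth.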 A number with no mark means an inactive call. Activity calls are given as the source filed them. Rule for the calls: active = growth percent below 10; inactive = the rest.

Experiments:
Test in all cases: NCI-60 one-dose screen, 48 h (100 = growth as untreated, 0 = no growth, -100 = all killed)
Conditions in all cases: 10 µM unless noted
DU-145 prostate = test system: DU-145 prostate
K-562 leukemia = test system: K-562 leukemia
MALME-3M melanoma = test system: MALME-3M melanoma
MDA-MB-231 breast = test system: MDA-MB-231 breast
SF-268 CNS = test system: SF-268 CNS
SF-295 CNS = test system: SF-295 CNS
SF-539 CNS = test system: SF-539 CNS
M14 melanoma = test system: M14 melanoma
HCT-15 colon = test system: HCT-15 colon
HT29 colon = test system: HT29 colon
SNB-75 CNS = test system: SNB-75 CNS
SNB-19 CNS = test system: SNB-19 CNS
U251 CNS = test system: U251 CNS
PC-3 prostate = test system: PC-3 prostate
SK-MEL-5 melanoma = test system: SK-MEL-5 melanoma
UACC-62 melanoma = test system: UACC-62 melanoma
LOX IMVI melanoma = test system: LOX IMVI melanoma
SK-MEL-28 melanoma = test system: SK-MEL-28 melanoma

SMILES	growth (DU-145 prostate)	growth (K-562 leukemia)	growth (MALME-3M melanoma)	growth (MDA-MB-231 breast)	growth (SF-268 CNS)	growth (SF-295 CNS)	growth (SF-539 CNS)	growth (M14 melanoma)	growth (HCT-15 colon)	growth (HT29 colon)	growth (SNB-75 CNS) [%]	growth (SNB-19 CNS)	growth (U251 CNS)	growth (PC-3 prostate)	growth (SK-MEL-5 melanoma)	growth (UACC-62 melanoma)	growth (LOX IMVI melanoma)	growth (SK-MEL-28 melanoma)
COc1ccc(C2OC(c3cc(-c4cc5ccccc5o4)nn3-c3ccccc3)=NN2C(C)=O)cc1 (stereo unspecified)	101%	93.1%	107%	95.9%	97.7%	100%	98.6%	99%	97.2%	93.3%	87.5	91.3%	96.2%	88.9%	8.69% (active)	86.9%	85.5%	109%
Cc1ccc(N=C2CSc3nnc(-c4csc5c4CCCC5)n3N2)cc1	25.4%	10.7%	70.6%	43%	40.8%	-6.51% (active)	-2.46% (active)	5.9% (active)	22.9%	7.38% (active)	56.9	35.7%	23%	27.9%	19%	40.2%	46.3%	63.2%
O=C(Cc1ccccc1)Nc1nnc(NC2CCN(c3nnc(NC(=O)Cc4ccccc4)s3)CC2)s1	91.7%	87.9%	82.8%	77.5%	91.1%	56.8%	93.5%	85.2%	99.4%	94.4%	106	107%	90.8%	87.1%	98.7%	89%	69.2%	107%
COc1cc(NCCN(CC(C)C)CC(C)C)c2ncc(C)cc2c1	71.4%	34.2%	66.7%	50.3%	71.1%	64.6%	97.7%	61%	34.2%	86.1%	95.3	85.3%	67.9%	47.8%	23.6%	53%	15.5%	79.7%
C=CC[n+]1c(/C=C2\Sc3ccccc3N2C)sc(-c2ccccc2)c1-c1ccccc1	23.4%	7.28% (active)	4.72% (active)	31.4%	32.9%	-17.1% (active)	20.3%	19.7%	26.2%	6.28% (active)	12	26.8%	15.1%	17.9%	-97.8% (active)	13.8%	10.9%	33.5%
CCCCCCCC(=O)SCC/C=C/[C@@H]1CC(=O)NCc2nc(co2)C2=N[C@@](C)(CS2)C(=O)N[C@@H](C(C)C)C(=O)O1	7.24% (active)	6.6% (active)	5.59% (active)	-1.69% (active)	1.9% (active)	-62.5% (active)	9.22% (active)	-3.25% (active)	0.603% (active)	2.22% (active)	26.1	9.15% (active)	-61.2% (active)	9.75% (active)	-93.5% (active)	-68% (active)	-97.2% (active)	-37.2% (active)
CC1(O)CCC2CC3OC3(C)CCC3OC3(C)C(O)CC1C2(C)C (stereo unspecified)	105%	119%	113%	122%	113%	52%	116%	114%	102%	102%	95.3	99.3%	98.3%	87.4%	112%	98.3%	93.7%	112%
N#Cc1c(NC(=O)c2ccco2)[n+]([O-])c2cc(F)c(F)cc2[n+]1[O-]	76.1%	56.6%	116%	96.7%	89.7%	106%	74.8%	112%	70.5%	93.6%	83.3	85.7%	92.3%	80.7%	61.3%	88.4%	83.4%	94.5%
CC1(/C=N/NC(N)=S)NC(=O)NC1=O (stereo unspecified)	107%	89.4%	107%	99.2%	102%	108%	110%	103%	104%	93.3%	90.6	108%	94.5%	93%	100%	95.6%	101%	117%
Cc1cccc(NC(=O)[C@@H]2c3ccccc3C(=O)N(c3ccc(Cl)cc3)[C@H]2c2ccc(Cl)cc2)n1	79.8%	47.7%	61.1%	32.1%	62.8%	24.1%	71%	45.8%	26.1%	11%	68.5	67.5%	43.1%	17.1%	33.1%	44.1%	80.3%	69.2%
COc1ccc(C2CC(=O)c3c(O)c(OC)c(OC)c(OC)c3O2)cc1O (stereo unspecified)	18.2%	11.6%	57.5%	17.1%	44.6%	6.54% (active)	-13% (active)	7.68% (active)	9.19% (active)	101%	39.9	36.9%	25.7%	31.2%	18.9%	35.2%	40.9%	52.9%
COC(=O)[C@]12CC[C@@H](C)[C@H](C)[C@@H]1C1=CC[C@@H]3[C@@]4(C)C(C#N)=CC(C)=C4CC[C@@]3(C)[C@]1(C)CC2	99.3%	84.5%	87.5%	85.4%	85.3%	85.4%	91.8%	77.2%	89.5%	73.7%	84.5	96.3%	87.2%	68.9%	86.3%	69.3%	92.1%	91.4%
C=C1C[C@H](O)[C@H](Br)C(C)(C)[C@@]12CCC(C)=C(Cl)C2	22.7%	12.3%	38.5%	22.4%	30.9%	-3.01% (active)	34%	-19.7% (active)	-4.29% (active)	3.04% (active)	52.9	40.7%	20.4%	16.6%	-60.8% (active)	-11.8% (active)	-5.6% (active)	30.1%
C=CC[n+]1c(/C=C/C=C2\N(C)c3ccccc3C2(C)C)sc2ccc(OC)cc21	25.6%	10.3%	5.31% (active)	26.1%	32.7%	-17.7% (active)	25.7%	23%	12.8%	9.18% (active)	20	28.2%	15.9%	17.6%	-90.7% (active)	19.5%	15.9%	37.5%
O=C(N/N=C/c1ccc(Cl)cc1)c1cc(-c2cc3ccccc3o2)nn1-c1ccccc1	87%	91.1%	105%	92.5%	108%	107%	84.9%	99.3%	93%	107%	86.5	94.5%	96%	89.6%	56.3%	83.7%	84.7%	99.7%
CCCCCCCC(=O)SCC/C=C/[C@@H]1CC(=O)NCc2cccc(n2)C2=N[C@@](C)(CS2)C(=O)N[C@@H](C(C)C)C(=O)N1	28.9%	16%	2.46% (active)	21.9%	53.6%	-1.52% (active)	48.6%	35.6%	75.3%	-6.83% (active)	24.5	38.6%	13.7%	26.9%	22.2%	0.721% (active)	-1.52% (active)	37.1%
CSc1nc2ncnc(SC)c2[nH]1	110%	100%	110%	107%	102%	102%	103%	97.9%	110%	89.6%	86.8	116%	83.9%	91.6%	106%	110%	99.3%	107%
